Data: PubChem BioAssay (NCATS)
Inconclusive results are not listed. Unmarked numbers belong to inactive results. Active and inactive are the calls of the source. The call rests on the fitted dose curve; in most records, active means well fitted inhibition curve with a large enough effect; inconclusive means small, poorly fitted or top-dose-only effect; inactive means flat fitted curve, though single readings scatter. Bridge positions count the residues as written; N and C are the ends. Square brackets hold non-standard residues; d marks the D form. Side chains are listed from the residue outwards. Peptide text beside a SMILES is read from it. * marks the point of attachment. Phg(4-OMe) = COc1ccc([C@H](N)C(=O)O)cc1; d(aIle) = CC[C@H](C)[C@@H](N)C(=O)O; d(aThr) = C[C@@H](O)[C@@H](N)C(=O)O; NMeF = CN[C@@H](Cc1ccccc1)C(=O)O; Isobutyryl = CC(C)C(=O)*

Experiment: qHTS for Inflammasome Signaling Inhibitors: IL-1-beta AlphaLISA screen against the NCATS CANVASS Library (AID 1347379);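 further: human THP-1 cells primed with LPS then triggered with ATP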;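 on Potency: secreted IL-1B measured as AlphaLISA emission at 615 nm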;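 on activity change, negative = inhibition: secreted IL-1B measured as AlphaLISA emission at 615 nm; lower signal means less IL-1B release which is the wanted effect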
Details: THP-1 LPS/ATP, IL-1B AlphaLISA secretion, 16 h; series mostly up to 57.5 µM; activity change, negative = inhibition: at the top concentration; outcome: at the top concentration
How it was run: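 THP-1, 1 hr compound pre-incubation, then LPS 250 ng/mL + ATP 1.25 mM (final); 16 hr total with compound; IL-1B AlphaLISA, ex 680/em 615 nm; 11-point qHTS, up to 57.5 uM final.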
On the % scale 0 is the no-effect control and ±100 the full control effect; potency means the concentration at half of the fitted maximal effect.

| SMILES | outcome | Potency | activity change, negative = inhibition [%] |
| --- | --- | --- | --- |
| Cc1occ2c1C(=O)c1c(cc(O)c(O)c1O)C2=O | inactive | – | – |
| O=C1CC2OCC=C3CN4C5CC3C2[C@@H]2N1c1ccccc1[C@]52C[C@@H]4C1=C[C@H]2C3CC4N(CC[C@@]45c4ccccc4N(C1=O)[C@@H]25)C/C3=C/CO (stereo not given in full) | – | 24.3 µM (active) | – |
| C/C(=C\[C@H](C)C(=O)CCCC1CC(=O)NC(=O)C1)[C@@H]1OC(=O)/C=C/CC/C=C/[C@H](O)[C@@H](O)[C@@H]1C | – | 6.11 µM (active) | – |
| C/C=C(/C)c1c(Cl)c(O)c(C)c2c1Oc1c(Cl)c(O)c(Cl)c(C)c1C(=O)O2 | inactive | – | – |
| C=C1CC[C@@H](O[C@H]2C[C@@](O)([C@H](C)NC(=O)c3[nH]c(C)c(Cl)c3Cl)[C@H](O)[C@@H](C)O2)[C@@H]2C=C[C@H](C)C(/C(O)=C3/C(=O)[C@H](C(C)C)N([C@@H]4O[C@H](C)[C@H](OC(N)=O)[C@H](OC(C)=O)[C@@H]4OC)C3=O)[C@@H]12 (stereo not given in full) | inactive | – | – |
| COc1ccc([C@@H]2CC(=O)c3c(cc(O)c(C/C=C(\C)CCC=C(C)C)c3O)O2)cc1 | inactive [at 11.5 µM] | – | – |
| O=c1cc(-c2ccc(O)c(O)c2)oc2cc(O[C@@H]3O[C@H](CO)[C@@H](O)[C@H](O)[C@H]3O)cc(O)c12 | – | – | -15.2 |
| CC[C@H](C)[C@H]1NC(=O)[C@@H](NC(=O)C(C)C)[C@@H](C)OC(=O)[C@H](COC(=O)CNC(C)=O)NC(=O)[C@@H]([C@@H](C)O)NC(=O)[C@H](Cc2ccccc2)N(C)C(=O)[C@H](c2ccc(OC)cc2)NC1=O (Isobutyryl-T[d(aIle)][Phg(4-OMe)][NMeF][d(aThr)]S([Gly-Ac]); ester 1-C) | inactive | – | – |
| C[n+]1cc2cc(C(N)=O)[nH]c3c(=N)c(Cl)c(N)c1c23 | – | – | 1.55 |
| C/C1=C/[C@@H](C)[C@H](O)[C@@H](O)/C=C/CC/C=C/C(=O)O[C@@H]1[C@H](C)C(=O)CCCC1CC(=O)NC(=O)C1 | inactive | – | – |
| COc1ccc2[nH]c3c(c2c1)CCN1C[C@H]2C[C@@H](OC(=O)c4cc(OC)c(OC)c(OC)c4)[C@H](OC)[C@@H](OC)[C@H]2C[C@H]31 | – | – | 4.08 |
| O[C@H]1c2ccccc2-c2c3c(cc4c2[C@@H]1NCC4)OCO3 | – | 24.3 µM (active) | – |
| C[C@]12CC[C@]3(C1)[C@H](CC2=O)C[C@@H](OC(=O)c1ccccc1)[C@H]1[C@](C)(C(=O)O)CCC[C@@]13C | inactive | – | – |
| CC(=O)O[C@H]1c2ccccc2-c2c3c(cc4c2[C@@H]1N(C(C)=O)CC4)OCO3 | inactive | – | – |
| C=C1CC[C@@H](Br)C(C)(C)[C@]12CC=C(C)C(=O)C2 | – | – | -0.876 |
| COc1cc2c(cc1OC)[C@@H](c1ccc3c(c1)OCO3)C(C)C(C)C2=O (stereo not given in full) | inactive | – | – |
| C[C@H]1C=C[C@H]2CCCC[C@@H]2[C@H]1C(=O)[C@H]1CC2=C(C(=O)O)CCN2C1=O | – | – | -3.08 |
| C/C(=C\[C@H](C)C(=O)/C=C/CC1CC(=O)NC(=O)C1)[C@@H]1OC(=O)/C=C/CC/C=C/C[C@@H](O)[C@@H]1C | – | 6.11 µM (active) | – |
| CC(C)[C@]12CC[C@@]3(C)[C@H](C)CC[C@H](O)[C@@]3(CC1)c1cc3c(cc12)[nH]c1ccccc13 | – | – | -13.1 |
| C/C=C1/CN2C3CC1C1C=CC(=O)N4c5ccccc5[C@@]3(C[C@@H]2C2=C[C@H]3C5CC6N(CC[C@@]67c6ccccc6N(C2=O)[C@@H]37)C/C5=C/C)[C@H]14 (stereo not given in full) | – | 12.2 µM (active) | – |
| CC(C)=CCC[C@]12c3cc4c(cc3CC[C@@]1(C)[C@H](C)CC[C@@H]2O)[nH]c1ccccc14 | – | – | -11.7 |
| Oc1ccc(C2Oc3cc(O)c4c(c3[C@@H]2c2cc(O)cc(O)c2)[C@H]2C(c3ccc(O)cc3)c3c(O)cc5c(c3[C@H]2C4c2ccc(O)cc2)[C@H](c2cc(O)cc(O)c2)C(c2ccc(O)cc2)O5)cc1 (stereo not given in full) | – | – | -6.4 |
| C=C(C)CC[C@H](Cc1c(O)cc(O)c2c1O[C@H](c1ccc(O)cc1)CC2=O)C(=C)C | inactive | – | – |
| COc1cc(/C=C/C(=O)OC[C@@H](Cc2ccc(O)c(OC)c2)[C@@H](COC(=O)/C=C/c2ccc(O)c(OC)c2)Cc2ccc(O)c(OC)c2)ccc1O | – | 15.3 µM (active) | – |
| C=CC(CCCCC)C1C(=O)NC(=O)C1C(=O)C1C2C(C)CC(C(=O)O)CC2CC1(O)C(=O)/C=C/C (stereo not given) | – | – | -29.1 |
| C[C@]12CCC[C@](C)(C(=O)O)[C@@H]1CC[C@@]1(C)c3cocc3CC[C@H]21 | – | – | 1.44 |
| COc1c(O)cc2c(c1O)C(=O)c1c(coc1C)C2=O | – | – | -13.7 |
| CC(C)C[C@@H]1c2c(O)c(C=O)c(O)c(C=O)c2O[C@]2(C)C=C[C@@H](C(C)C)C[C@H]12 | – | – | 2.27 |
| COc1cc2c(c(O)c1O)C(=O)c1c(coc1C)C2=O | – | 24.3 µM (active) | – |
| CO[C@H]1[C@@H](OC(=O)/C(C)=C\[C@@H]2O[C@@H]2[C@H]2O[C@H]2C)[C@H](O)[C@H](OCC23C[C@@H]4[C@H](C)CC[C@H]4C4(C=O)CC2C=C(C(C)C)C34C(=O)O)O[C@@H]1C (stereo not given in full) | – | – | 0.801 |
